Reference: PubChem BioAssay AID588800 (Johns Hopkins Ion Channel Center, 2011)
Active and inactive are the calls of the source.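 The calls were made as follows: active = peak inhibition of the KCNQ2 potassium channel above 30% at some tested dose, plus a fitted dose response curve; inactive = no inhibition at any dose, or no curve.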

Target: Potassium voltage-gated channel subfamily KQT member 2 (Rattus norvegicus) (UniProt O88943)
Assay: blockade of KCNQ2 thallium flux – cell-based, FluxOR thallium flux, CRC set 2, selectivity assay for KCNK9 inhibitor project, SAR follow-up (AID 588800)

Chain of Potassium voltage-gated channel subfamily KQT member 2 (Rattus norvegicus) (O88943 whole entry, looked up): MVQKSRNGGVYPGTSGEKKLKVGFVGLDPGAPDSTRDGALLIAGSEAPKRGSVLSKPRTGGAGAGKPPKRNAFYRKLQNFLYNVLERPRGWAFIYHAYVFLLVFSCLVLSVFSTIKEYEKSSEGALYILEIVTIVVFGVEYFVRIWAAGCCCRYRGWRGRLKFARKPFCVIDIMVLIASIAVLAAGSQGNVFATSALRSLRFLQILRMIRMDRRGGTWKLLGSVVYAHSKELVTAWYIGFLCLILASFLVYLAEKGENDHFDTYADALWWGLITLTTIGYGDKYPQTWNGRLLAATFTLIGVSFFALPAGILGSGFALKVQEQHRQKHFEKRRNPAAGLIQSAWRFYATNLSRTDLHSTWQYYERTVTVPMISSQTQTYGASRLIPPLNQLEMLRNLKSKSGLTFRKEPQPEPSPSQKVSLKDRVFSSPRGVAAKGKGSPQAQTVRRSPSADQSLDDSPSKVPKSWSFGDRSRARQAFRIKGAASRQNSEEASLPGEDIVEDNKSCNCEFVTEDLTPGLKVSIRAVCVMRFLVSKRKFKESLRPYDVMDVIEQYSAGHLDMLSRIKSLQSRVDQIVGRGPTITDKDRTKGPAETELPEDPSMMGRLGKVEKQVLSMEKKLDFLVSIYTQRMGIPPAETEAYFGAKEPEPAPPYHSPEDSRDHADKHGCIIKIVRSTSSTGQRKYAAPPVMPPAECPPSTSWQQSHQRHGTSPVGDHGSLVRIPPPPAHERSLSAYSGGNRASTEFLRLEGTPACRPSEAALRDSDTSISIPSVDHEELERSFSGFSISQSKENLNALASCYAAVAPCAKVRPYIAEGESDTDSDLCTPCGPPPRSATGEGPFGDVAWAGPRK

Structure (SMILES)	outcome
O=C(Nc1cccc(NC(=O)c2ccoc2)c1)c1ccccc1	inactive
COc1ccccc1C(=O)Nc1cccc(NC(=O)c2ccccc2)c1	inactive
CC(c1ccccc1)n1c(-c2ccco2)n[nH]c1=S (stereo unspecified)	inactive
CCOc1ccccc1NC(=O)c1cccc(NC(=O)c2ccccc2)c1	inactive
S=c1[nH]nc(-c2ccco2)n1CC1CCCCC1	inactive
CCOc1ccccc1C(=O)Nc1cccc(NC(=O)c2cccc(C)c2)c1	inactive
CCOc1ccccc1NC(=O)c1cccc(NC(=O)C2CCCC2)c1	inactive
CCOc1ccccc1NC(=O)c1cccc(C(=O)NC2CCCC2)c1	inactive
CC(C)n1c(-c2ccco2)n[nH]c1=S	inactive
O=C(Nc1cccc(NC(=O)c2ccsc2)c1)c1ccccc1	inactive
Cc1cccc(C(=O)Nc2cccc(NC(=O)c3ccccc3Cl)c2)c1	inactive
COc1ccccc1NC(=O)c1cccc(NC(=O)CC2CCCC2)c1	inactive
Cc1ccc(C(=O)Nc2cccc(NC(=O)c3ccccc3)c2)cc1	inactive
Cc1cccc(S(=O)(=O)Nc2cccc(NC(=O)c3ccccc3)c2)c1	inactive
Cc1cccc(C(=O)Nc2cccc(NC(=O)c3ccco3)c2)c1	inactive
CCOc1ccccc1NC(=O)c1cccc(NC(=O)c2cccc(C(F)(F)F)c2)c1	inactive
CC(C1CC2CCC1C2)n1c(-c2ccccc2)n[nH]c1=S (stereo unspecified)	inactive
CCOc1ccccc1NC(=O)c1cccc(NC(=O)c2cccc(OC)c2)c1	inactive

Structure (SMILES)	outcome
Cc1cccc(C(=O)Nc2cccc(NC(=O)c3ccc(N(C)C)cc3)c2)c1	inactive
COc1ccccc1C(=O)Nc1cccc(NC(=O)c2ccccc2C)c1	inactive
CC(C1CC2CCC1C2)n1c(-c2cccc(Cl)c2)n[nH]c1=S (stereo unspecified)	inactive
CCOc1ccccc1NC(=O)c1cccc(NC(=O)C(C)(C)C)c1	inactive
COc1ccccc1NC(=O)c1cccc(NC(=O)C2CCCC2)c1	inactive
Cc1cccc(C(=O)Nc2cccc(NC(=O)c3cccc(Cl)c3)c2)c1	inactive
Cc1cccc(C(=O)Nc2cccc(NC(=O)c3ccccc3C(F)(F)F)c2)c1	inactive
COc1cccc(C(=O)Nc2cccc(NC(=O)c3ccccc3)c2)c1	inactive
CCOc1ccccc1C(=O)Nc1cccc(NC(=O)C2CCCC2)c1	inactive
CCOc1ccccc1NC(=O)c1cccc(NC(=O)C2CCOC2)c1 (stereo unspecified)	inactive
O=C(Nc1cccc(NC(=O)C2CCCCC2)c1)c1ccccc1	inactive
COc1ccccc1NC(=O)c1cccc(NC(=O)C2CCCCC2)c1	inactive
O=C(Nc1cccc(NC(=O)c2cccs2)c1)c1ccccc1	inactive
CCOc1ccccc1NC(=O)c1cccc(NC(=O)c2ccc(Cl)cc2)c1	inactive
COc1ccccc1C(=O)Nc1cccc(NC(=O)c2ccccc2OC)c1	inactive
Cc1cccc(C(=O)Nc2cccc(NC(=O)c3ccccc3C(C)C)c2)c1	inactive
CCOc1ccccc1NC(=O)c1cccc(NC(=O)CC2CCCCC2)c1	inactive
COc1ccccc1NC(=O)c1cccc(NC(=O)c2ccccc2C(F)(F)F)c1	inactive
